Test results as given in ChEMBL document CHEMBL3988442, “University of Dundee, Small-Polar-MMV Screening Library” (2021).
Hit rate of the full screen: of about 48,000 compounds, about 13,000 (27%) showed an effect of 50% or more. Some of the results follow.

test system: Wolbachia pipientis; assay: Anti-Wolbachia Cell-Based Screen; assay type: functional; parameters: scale not given: in the data most compounds retested in dose-response had high values; conditions: 5 µM

SMILES	Percent Effect
O=C(O)C(F)(F)F.O=C(O)C(F)(F)F.O=C(c1ccncc1)N1CC2(CCNCC2)c2cc(Cl)ccc21	113.8%
N[C@@H]1CC[C@H](C(=O)NCCc2nc(-c3ccccc3)cs2)C1	11.72%
CNC(=O)CS(=O)(=O)C1CCN(S(=O)(=O)c2cccc(C(C)=O)c2)CC1	-4.98%
Cc1ccc(C)c(CS(=O)(=O)CC(=O)N(C)Cc2cccc(F)c2)c1	-31.79%
COCCCN(CCOC)C(=O)Nc1ccccc1-n1cccn1	144.2%
N#Cc1ccccc1C(=O)N1C[C@@H](CN2CCOCC2)[C@@H](CO)C1	-6.039%
CC(C)(C)c1ncc(C(=O)NCCNC(=O)c2cccs2)s1	110.8%
CC(C)(NS(C)(=O)=O)C(=O)NCCc1csc2ccccc12	9.786%
O=S(=O)(c1ccc(F)cc1)N1CCCn2cnc(CN3CCCC3)c2C1	-4.272%
Cn1c(CN2CCCc3cc(F)cc(F)c32)cc(=O)n(C)c1=O	98.13%
CS(=O)(=O)N1CCOCC12CCN(Cc1ccc(F)cc1)CC2.O=C(O)C(F)(F)F	90.38%
Cc1cccc(C2(CNC(=O)CCN3C(=O)CCC3=O)CCCC2)c1	3.863%
Cc1cc(Cl)ccc1NCC(=O)Nc1cc(C(C)(C)C)no1	-19.79%
O=C(CC1CC1)N1CCC2(COCc3cnc(-c4cccnc4)nc32)C1 (stereo not given)	110.1%
CN(C)c1ccccc1C(=O)N1C[C@@H](CN2CCC(O)CC2)[C@@H](CO)C1	-115.2%
CC(C)N(CC(N)=O)Cc1csc(-c2ncccn2)n1	8.567%
Cc1nccn1CCN(C)C(=O)c1cn(-c2ccccc2)nn1	107.7%
COCC(=O)N1CCC(=O)N(C2CCCC2)Cc2ccccc21	125.1%
O=C(N[C@@H]1CN(Cc2ccc3cc[nH]c3c2)C[C@H]1O)c1cnccn1	102.1%
CN(Cc1ccncc1)C1CCC[C@@H]2CN(c3ncccn3)C[C@H]12 (stereo not given in full)	-7.905%
CCn1cc(CN2CCCCC2CCn2ccnc2C)cc1C#N (stereo not given)	-5.966%
Cc1nc2cc(=O)[nH]n2c(C)c1CC(=O)Nc1cnn(C)c1	-2.134%
CNC(=O)c1sccc1S(=O)(=O)NC	-5.377%
CCC(=O)Nc1ccccc1Sc1nc(Br)nn1C	107.5%
Cc1[nH]ncc1C(=O)NCC1CCC2(CC1)OCCO2	-7.861%

SMILES	Percent Effect
CC(c1nc(C2CC2)no1)N(C)Cc1ccc(C#N)cc1 (stereo not given)	15.66%
CCN(CC1CN(Cc2ncc(C)o2)CCO1)c1cccnn1 (stereo not given)	0.3637%
CC(C)CN1CCCn2nc(CNC(=O)c3cccnc3O)cc2C1	-4.035%
CN1CCC(Cc2cncc(-c3ccccc3C(=O)O)n2)C1 (stereo not given)	111.7%
CC(C)c1nccn1C(C)C(=O)NCc1noc(Cc2cccs2)n1 (stereo not given)	8.731%
O=S(=O)(NCC1(O)CCOCC1)c1ccccc1Br	8.924%
CCC(NS(C)(=O)=O)c1ccccc1OC (stereo not given)	-5.645%
Cc1ccc(C)c(SCC(=O)Nc2cccc(C(=O)N(C)C)n2)c1	-1.523%
CCc1cnc(C)nc1NCc1nc(COC)no1	13.28%
Cc1cc(CN2CCCC(NS(C)(=O)=O)C2)ccc1-n1cncn1 (stereo not given)	11.85%
Cc1nc(CN(C)C2CCN(Cc3nc4c(F)cccc4[nH]3)C2)no1 (stereo not given)	95.7%
CN(Cc1c(F)cccc1Cl)C(=O)CN(C)C1CCc2ccccc21 (stereo not given)	-6.423%
CCCn1nc(C)c(CNC(=O)c2snnc2C)c1C	-13.49%
CC(C)c1nccn1CCCNC(=O)c1ccc(-c2cnn(C)c2)nc1	3.735%
O=C(Cc1cccs1)NCC(=O)Nc1cn[nH]c1	-3.119%
COc1c(C)cc(C(C(=O)O)N(C)Cc2ccn[nH]2)cc1C (stereo not given)	-0.04634%
CCn1c(N)nc2cc(C(=O)N3CCC(N4CCCC4)CC3)cnc21	-1.571%
CCC(Nc1nc(C(C)C)nc2c1cnn2C)c1ccncc1 (stereo not given)	-4.681%
CCOc1ncccc1NC(=O)NC1CCCN(S(C)(=O)=O)C1 (stereo not given)	87.05%
Cc1ccc(OCC2CCCN(CC3CCOCC3)C2)cc1 (stereo not given)	-21.59%
Cn1cccc1C(=O)NCc1cn2c(n1)CN(CC1CCOC1)CC2 (stereo not given)	-25.14%
CCN(Cc1nc(C(C)C)no1)Cc1cccs1	12.81%
Cc1ccc(CN2CC[C@@H](O)[C@@H]2Cc2ccccc2)o1.O=C(O)C(F)(F)F	1.325%
CSCC(C)(O)CNC(=O)c1cc(Cl)ccc1Cl (stereo not given)	2.772%
COc1cc(CNCCC(N)=O)c2c(c1)CC(C)O2 (stereo not given)	0.4704%
